Shown are actives, neighbours in structure and some others; about 2.4% of the full set was active somewhere.
HEK293 tox: cytotoxicity in counter-screen for GLP-1R inverse agonists; hit rate 0.13% among 410,000; HEK293 cAMP-luciferase reporter cells, luminescence, 24 h; Potency, µM (doses to about 38.3 µM), most hits filed as inhibitors;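 further: loss of luciferase light is scored as toxicity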
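1536-well qHTS counterscreen of the MLSMR; 200 cells/uL, 12 h pre-incubation, 23 nL cpd, 24 h at 37 deg C 5% CO2, luciferase detection reagent, 12 min RT, luminescence. Inhibition = undesired.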
TRHR ag: activates the human TRH receptor; P34981; TRHR cells, calcium flux fluo-8, FDSS agonist mode; activation, % at 2 µM; hit rate 0.18% among 360,000; AID 493084; in the data active means activation above about 30%
Target sequence (P34981 whole entry, looked up): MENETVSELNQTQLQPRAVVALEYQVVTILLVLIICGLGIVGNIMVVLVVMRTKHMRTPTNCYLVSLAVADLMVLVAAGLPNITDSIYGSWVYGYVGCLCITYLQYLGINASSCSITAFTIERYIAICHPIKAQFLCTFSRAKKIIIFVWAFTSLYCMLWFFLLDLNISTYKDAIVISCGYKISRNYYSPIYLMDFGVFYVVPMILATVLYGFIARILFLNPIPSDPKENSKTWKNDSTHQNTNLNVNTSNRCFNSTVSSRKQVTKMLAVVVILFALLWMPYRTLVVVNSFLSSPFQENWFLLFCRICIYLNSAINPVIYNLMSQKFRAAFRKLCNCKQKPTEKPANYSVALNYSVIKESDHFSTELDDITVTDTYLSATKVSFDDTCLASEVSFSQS
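Read-out: compound-evoked intracellular calcium rise in TRHR cells, fluo-8 dye, kinetic FDSS fluorescence at 1 s/cycle following a 10-cycle baseline. Cells cultured overnight before dye loading (30 min–1.5 h, RT).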
PTHR1 agonist: activates the human parathyroid hormone receptor PTHR1 | Q03431 | HEK293 GP2 PTHR1 cells, GloSensor cAMP luminescence, 1 h | Potency, µM (series often up to 115 µM), actives largely listed as activators | hit rate 0.075% among 410,000; further: nearly all actives have a fitted effect of over 55% in size
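HEK-293-derived GP2 cells expressing PTHR1 and a GloSensor cAMP reporter, 3,000/well, plated overnight, given luciferin plus IBMX (each 0.5 mM as added) for 1 h at 37 °C, then compound for 1 h at 37 °C. Luminescence was read after 15 min at room temperature.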
GLP-1R inv ag: inverse agonists of human GLP-1 receptor | P43220 | HEK293 GLP-1R CRE-luciferase, luminescence, 24 h; GLP-1R form is constitutively active | Potency, µM (highest dose often 38.3 µM), usual class: inhibitors | hit rate 1.6% among 410,000; further: nearly all actives have a fitted effect of over 55% in size
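Readout was luciferase luminescence, measured 12 min after detection reagent at room temperature. Beforehand, GLP-1R reporter HEK293 cells had sat 12 h, then received compounds for 24 hr at 37 deg C.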
GLP-1R agonist: GLP-1 receptor (human) agonism | P43220 | HEK293 GLP-1R CRE-luciferase, luminescence, 4-6 h; cells express a hypersensitive GLP-1R form | Potency, µM (titrated, usually from 45.6 µM), hits mostly activators | hit rate 0.007% among 380,000 | AID 624172
TRHR enhancer: TRH receptor (human) allosteric enhancement; P34981; TRHR cells, fluo-8 calcium fluorescence, EC20 TRH enhancement; enhancement, % at 2 µM; hit rate 0.66% among 360,000; AID 493056; in the data active means enhancement above about 30%
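TRHR-expressing cells loaded with fluo-8 calcium dye were read kinetically (ex 480/em 530) during compound addition, then stimulated with an EC20 of TRH (10 nM final). Enhancement of the Gq-mediated intracellular calcium response was scored.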
Hits are given with their value; i = inactive; ? = inconclusive; nt = not tested or not shown; ! = not confirmed by another sample. Unless noted, the call rests on the fitted dose curve; in most records, active means well fitted curve in the direction sought with a large enough effect; inconclusive means small, poorly fitted or top-dose-only effect, or another doubt; inactive means no such curve, though single readings can be large; an effect the other way counts as inactive or inconclusive.

SMILES	HEK293 tox	TRHR ag	PTHR1 agonist	GLP-1R inv ag	GLP-1R agonist	TRHR enhancer
CCNc1nc(N2CCOCC2)nc(N(c2ccccc2)c2ccccc2)n1	i	i	i	i	i	37
COc1ccc(NC(=O)c2cc(=O)c3cc(C)cc(C)c3o2)cc1	i	i	i	i	nt	i
Cc1ccc(Cl)cc1N1CCN(C(=O)C2CCN(c3nnc(-n4cccc4)s3)CC2)CC1	i	i	i	3.5µM	i	i
CCCCCCN1CC(=O)N2[C@@H](Cc3c([nH]c4ccccc34)C2(C)C)C1=O	i	i	i	?	i	i
O=C(CN(c1ccccc1)S(=O)(=O)c1ccccc1)NCCSc1nc2ccccc2s1	i	i	i	i	i	i
O=C(c1ccc2c(c1)CCC2)N1CCN(Cc2c(F)cccc2Cl)CC1	i	nt	i	10µM	i	nt
COc1cccc(CN(C)C(=O)CCN(c2ccccc2)S(=O)(=O)c2ccc(C)cc2)c1OC	i	i	i	8.9µM	i	i
Cc1noc(/C=C/c2ccccc2F)c1S(=O)(=O)N1CCC(C(=O)NCc2ccco2)CC1	i	i	i	i	nt	i
O=C(NCCCN1CCOCC1)c1ccc2c(=O)n(Cc3ccc(Cl)cc3)c(=S)[nH]c2c1	i	i	i	2µM	i	i
Cc1ccc(NC(=O)c2cc(N3C(=O)C4CC=CCC4C3=O)ccc2N2CCOCC2)cc1Cl (stereo not given)	i	i	i	?	i	39
Cc1cc(C)cc(Nc2nc(-c3ccc(S(=O)(=O)N4CCCC4)cc3)cs2)c1	i	i	i	3.5µM	i	i
CC1CCN(C(=O)Cn2cc(SCC(=O)NCc3ccccc3Cl)c3ccccc32)CC1	i	i	i	10µM	nt	i
Cc1cccc(CN2C(=O)c3ccccc3Sc3ccc(C(=O)NCCN4CCOCC4)cc32)c1	?	i	i	?	i	i
C=C(NC(=O)C(=C)NC(=O)c1csc(C2=N[C@@H]3c4csc(n4)[C@@H]4NC(=O)c5csc(n5)[C@@H]([C@](C)(O)[C@H](C)O)NC(=O)[C@@H]5CSC(=N5)/C(=C/C)NC(=O)[C@@H]([C@H](C)O)NC(=O)c5csc(n5)[C@]3(CC2)NC(=O)[C@@H](C)NC(=O)C(=C)NC(=O)[C@@H](C)NC(=O)[C@@H]([C@@H](C)CC)N[C@H]2C=Cc3c([C@H](C)O)cc(nc3[C@@H]2O)C(=O)O[C@H]4C)n1)C(N)=O	nt	nt	nt	nt	i	nt
CCN(CC)CCNC(=O)C1CCN(S(=O)(=O)c2c(C)noc2/C=C/c2ccccc2F)CC1	?	i	i	3.2µM!	i	i
CCOC(=O)/C(=N/Nc1ccc(Br)cc1)N1CC(C)OC(C)C1 (stereo not given)	i	nt	i	2.5µM	i	nt
CCC1C(=NO)C(CC)C(c2ccccc2)NC1c1ccccc1 (stereo not given)	?	i	i	3.55µM	i	i
CC(C)Oc1ccc(CN2CCCC(CO)(Cc3ccc(F)cc3)C2)cc1 (stereo not given)	i	i	i	11µM	i	i
O=C(CC1Sc2ccccc2NC1=O)NNc1cccc(Cl)c1Cl (stereo not given)	i	nt	i	2µM	i	nt
Cc1[nH]c2ccccc2c1C(=O)CN1CC(C)OC(C)C1 (stereo not given)	i	i	i	i	i	i
CC(C)(C)NC(=O)COC(=O)c1c2c(nc3ccccc13)CCC2	i	i	i	i	i	i
CC(C)c1cc(CNC(=O)CCc2nnc(CCCCc3ccccc3)o2)on1	i	i	i	?	i	i
CC(C)Nc1cc(C(F)(F)F)nc(-c2ccccn2)n1	?	nt	i	i	i	nt
Cc1c(C)n(Cc2ccc(Cl)cc2)c2ccc(C(=O)NCCN3CCOCC3)cc12	i	i	i	3.5µM	i	i
CC(C)C[C@@H](CN=[N+]=[N-])N1CCN(CC(C)C)CCC1=O	i	i	i	i	i	i
SMILES	HEK293 tox	TRHR ag	PTHR1 agonist	GLP-1R inv ag	GLP-1R agonist	TRHR enhancer
Cc1ccc(S(=O)(=O)N2CCOCC2)cc1NC(=O)CN1CCC(Cc2ccccc2)CC1	i	i	i	7.08µM	i	i
CCc1ccccc1NC(=O)Nc1ccc2c(c1)N(CC)C(=O)c1ccccc1S2	i	i	i	5.01µM	nt	i
O=C1C(Cc2ccccc2)Nc2ncnc(N3CCCCC3)c2N1Cc1ccc(Br)cc1 (stereo not given)	i	nt	i	?	i	nt
COc1ccc(-c2ocnc2C(=O)NCc2nn(-c3ccccc3)nc2C)cc1	i	i	i	10µM	i	i
COc1cc(/C=N/NC(=O)CCN2CCCCC2)ccc1O	i	i	i	i	i	34
CCN(CC)CCNC(=O)c1ccc(NC(=O)C2CC(=O)N(CCc3ccc(OC)c(OC)c3)C2)cc1 (stereo not given)	i	i	i	i	i	i
CCSc1nnc(-c2sc3nnc(-c4ccccc4)c(-c4ccccc4)c3c2N)o1	i	64	i	?	i	i
COc1nc(SC)nc(Cl)c1Cc1ccc(OC(C)C)cc1	i	i	i	?	i	i
C=CCN(Cc1nc(-c2ccc(OC)c(OC)c2)oc1C)C1CCS(=O)(=O)C1 (stereo not given)	i	i	i	i	i	i
CCN1C(=O)c2ccccc2Sc2ccc(C(=O)NCCCN3CCOCC3)cc21	i	i	i	i	i	31.6
COC(=O)c1c(-c2ccccc2)csc1NC1=NS(=O)(=O)c2ccccc21	i	i	i	i	i	32
CC(C)N(CCNCC(O)COc1ccc(C(C)(C)c2ccccc2)cc1)C(C)C (stereo not given)	?	i	i	4µM	i	i
CCCc1cc(=O)[nH]c(SCC(=O)N2CCCC2=O)n1	i	i	i	i	i	i
Cc1ccc(-c2nnc(CSc3nnc(COc4cccc5ccccc45)n3-c3ccccc3)o2)cc1	i	i	i	11µM	i	i
Cc1cc(C(=O)CSc2nc(N)cc(N)n2)c(C)n1CC1CCCO1 (stereo not given)	i	nt	i	i	i	nt
COc1ccccc1C(C)NS(=O)(=O)c1ccc(Cl)nc1 (stereo not given)	i	i	i	i	i	i
S=c1[nH]nc(C2CCCCC2)n1/N=C/c1ccncc1	i	i	i	1.8µM	i	i
COc1cc(O)c(C(CC(=O)N2CCOCC2)c2ccc3c(c2)OCO3)c(OC)c1 (stereo not given)	i	i	i	i	i	i
CC(C)C[C@@H](CN=[N+]=[N-])N1CCN(C)CCC1=O	i	i	i	i	i	31
CCCc1c(-c2ccc(F)cc2F)ncn1Cc1cccc(-c2ccccc2)c1	i	nt	i	?	nt	nt
OC(c1ccccc1)(c1nc(/C=C/c2ccc(C(F)(F)F)cc2)cs1)C(F)(F)F (stereo not given)	?	nt	i	7.94µM	i	nt
CCOc1ccc(C(=O)Nc2cc(C)ccn2)cc1	i	i	i	4µM	i	i
COc1ccc(/C=C/C(=O)Nc2ccncc2)cc1OC	i	i	i	i	i	i
CCOC(=O)c1sc2nc(C)nc(NCc3ccc(Cl)cc3)c2c1C	i	i	i	?	i	i
Cc1ccc(CCNC(=O)C23CN(Cc4ccccc4)CC2C(c2cccc([N+](=O)[O-])c2)=NO3)cc1 (stereo not given)	i	i	i	?	i	34
Cc1cc(C)cc(NC(=O)CN2C(=O)c3ccccc3Sc3ccc(C(=O)N4CCCC4)cc32)c1	i	i	i	?	nt	32.7

Screens as filed in PubChem BioAssay.
